Test results reported in PubChem BioAssay.
Values joined by “and” are separate entries in the source; they are usually repeats but may differ in a detail not shown here. Equal entries are not always repeated. Active and inactive are the calls of the source.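 Rule for the calls, unless noted: active = thallium flux through the channel raised or lowered by more than 3 SD from vehicle-only wells, actives on both sides; inactive = the rest.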

Tests used:
[1] = stimulators of nuclear beta-catenin in C2C12, primary screen, imaging, WNT3A-conditioned medium, mouse C2C12, NPC library (AID 1117326; in the data active = nuclear beta-catenin stimulation mostly above about 4.2%, no sharp cut-off; inactive = mostly below about 10%); conditions: stronger effect = higher value
[2] = stimulators of insulin release from INS-1E, primary screen, cell-based, 5 mM glucose, NPC library (AID 1117329;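 active = compound raises insulin release from rat beta cells at 5 mM glucose, no numeric limit stated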); conditions: rat INS-1E insulin secretion, at 10 µM, stronger effect = higher value
[3] = growth inhibition of GSK3B-pretreated HCT116 cells – cell-based, CellTiter-Glo, 0.2 to 20 µM (AID 1117336;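 active = compounds lowering colon cancer cell viability after pretreatment blocking the GSK3B kinase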); conditions: HCT116 viability after GSK3B inhibitor, at 20 µM, stronger effect = higher value
[4] = inhibition of endothelial tube formation, primary screen, imaging, VEGF stimulated, CD31 staining, tube area, NPC library (AID 1117340;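 active = compound that reduces growth-factor-driven endothelial tube area in a mixed cell culture, no cutoff stated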); conditions: VEGF-stimulated ADSC/ECFC co-culture, at 10 µM, stronger effect = higher value
[5] = glucagon-like peptide 1 release enhancers, primary assay, NCI-H716 cell line, NPC library (AID 1117341;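 active = compound raises GLP1 secretion from the human gut endocrine cells, with no numeric limit stated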); conditions: NCI-H716 cells, at 10 µM, stronger effect = higher value
[6] = HCT116 colon cancer cell growth inhibition, primary screen, CellTiter-Glo luminescence, NPC library (AID 1117342;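 active = compounds that lower survival of HCT116 colon cancer cells in the luminescence readout, no numeric limit stated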); conditions: at 20 µM (top of the series)
[7] = CellTiter-Glo luminescent readout of SW480 viability loss, NPC library primary (AID 1117343;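 active = compounds that lower viability of the colon cancer cells in the luminescence readout, with no numeric limit stated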); conditions: CellTiter-Glo luminescence; at 20 µM (top of the series)
[8] = decreased DLD-1 cellular survival, CellTiter-Glo luminescent readout, NPC compound collection, primary HTS (AID 1117346;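 active = compounds that lower survival of DLD-1 colon cancer cells in the luminescence readout, no cutoff given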); conditions: DLD-1 viability, CellTiter-Glo luminescence; at 20 µM (top of the series)
[9] = molecular target: 6-phosphogluconate dehydrogenase, decarboxylating (Homo sapiens) (UniProt P52209); assay: 6PGD enzyme inhibitors, primary screen, biochemical, human, recombinant enzyme, NADPH absorbance (AID 1159550;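 active = at least 20% inhibition of 6-phosphogluconate dehydrogenase activity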); conditions: recombinant 6PGD, NADPH absorbance 341 nm; at 10 µM; stronger effect = higher value
[10] = differential killing of epithelial or mesenchymal cells, primary screen, imaging, PC-3E GFP, TEM4-18 mCherry, co-culture (AID 1345086;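 active = compounds killing one labelled cell type while sparing the other, by normalised counts and ratio limits, not self-fluorescent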;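 for all read-outs here: cells exposed to compound for 72 h before imaging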;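 for red/green cell ratio (normalised): normalised mesenchymal count divided by normalised epithelial count so high means epithelial killing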); conditions: imaging cell counts, at 1 µM; for red/green cell ratio (normalised): actives lie on both sides, counts scaled to control wells, 1 = unselective
[11] = sensitizers of A549 cells to miR-34 induction, primary screen, imaging, A549 dox-inducible miR-34, nuclei and caspase counts (AID 1347080;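 active = compounds whose cell count with miR-34 switched on is under 0.7 times the count with it off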); conditions: A549 miR-34 inducible, Hoechst nuclei count, 48 h
[12] = survival rescue of mitochondrial mutant cells in low glucose, primary screen, MELAS cybrids, Rieske KO mouse fibroblasts, CellTiter-Glo (AID 1508586;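 active = mean z-score across replicates of 1.96 or higher in either the MELAS or the Rieske mutant cell line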;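 note: z relative to plate mean and SD of compound and empty wells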)
[13] = molecular target: NAD(+) hydrolase SARM1 (Homo sapiens) (UniProt Q6SZW1); assay: SARM1 TIR NADase inhibitors, cell lysate, NAD-Glo luminescence (AID 1508614;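 active = compound whose remaining NAD level is above about 45 nM, limit read from the data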;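 note: higher remaining NAD means stronger inhibition of SARM1 NADase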); conditions: SAM-TIR HEK293T lysate NADase, at 1 µM, stronger effect = higher value
[14] = molecular target: Mitogen-activated protein kinase 7 (Homo sapiens) (UniProt Q13164); assay: ERK5 transactivation activators in reporter cells, primary screen, cell-based, HTS (AID 1508626;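 active = luciferase signal above three times the same-plate solvent-only control wells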;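 note: luciferase driven by Gal4-ERK5 fusion binding five Gal4 sites before minimal TATA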); conditions: HeLa Gal4-ERK5 transactivation, 18 h, at 5 µM, stronger effect = higher value
F380Y = assay: modulators of BK channel variants, profiling panel, selectivity assay, cell-based, U2OS BacMam, thallium flux, beta subunits (AID 1259406); conditions: at 30 µM;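 note: initial slope of Thallos dye fluorescence rise after thallium is added; log ratio against the mean of 0.3% DMSO vehicle wells on the same plate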
F380Y/beta2Delta = assay: as above; conditions: at 30 µM
[15] = molecular target: Calcium-activated potassium channel subunit alpha-1 (Homo sapiens) + Leucine-rich repeat-containing protein 26 (Homo sapiens) (UniProt Q12791+Q2I0M4); assay: as above; conditions: F380Y/Slo1WT/gamma1, at 30 µM
R275C = assay: as above; conditions: at 30 µM
R275C/beta1 = assay: as above; conditions: at 30 µM
R275C/beta2Delta = assay: as above; conditions: at 30 µM
[16] = measured here: epithelial PC-3E GFP cell survival
[17] = measured here: mesenchymal TEM4-18 mCherry cell survival
[18] = stronger effect = lower value, cell number ratio, induced over uninduced
[19] = measured here: relative caspase fold change +Dox/-Dox
[20] = measured here: total cells with miR-34 induction, stronger effect = lower value
[21] = measured here: total cells without miR-34 induction
[22] = MELAS cybrid survival, CellTiter-Glo 48 h, stronger effect = higher value
[23] = Rieske KO mouse fibroblast survival, CellTiter-Glo 72 h

Sequence of 6-phosphogluconate dehydrogenase, decarboxylating (Homo sapiens) (P52209 whole entry, looked up): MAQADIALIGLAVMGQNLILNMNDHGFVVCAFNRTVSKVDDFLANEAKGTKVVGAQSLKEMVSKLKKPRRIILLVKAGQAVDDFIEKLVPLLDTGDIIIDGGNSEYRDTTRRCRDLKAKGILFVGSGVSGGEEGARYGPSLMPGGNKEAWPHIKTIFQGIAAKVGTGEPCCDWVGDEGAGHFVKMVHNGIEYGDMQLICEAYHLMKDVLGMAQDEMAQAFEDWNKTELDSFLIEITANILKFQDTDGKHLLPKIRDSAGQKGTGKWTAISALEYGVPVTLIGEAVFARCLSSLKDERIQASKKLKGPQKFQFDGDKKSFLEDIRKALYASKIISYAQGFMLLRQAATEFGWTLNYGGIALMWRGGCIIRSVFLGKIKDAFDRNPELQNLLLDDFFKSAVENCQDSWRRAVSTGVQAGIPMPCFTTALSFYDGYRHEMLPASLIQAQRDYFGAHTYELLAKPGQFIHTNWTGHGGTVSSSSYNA
Sequence of Calcium-activated potassium channel subunit alpha-1 (Homo sapiens) + Leucine-rich repeat-containing protein 26 (Homo sapiens) (Q2I0M4 whole entry, looked up, one chain of several): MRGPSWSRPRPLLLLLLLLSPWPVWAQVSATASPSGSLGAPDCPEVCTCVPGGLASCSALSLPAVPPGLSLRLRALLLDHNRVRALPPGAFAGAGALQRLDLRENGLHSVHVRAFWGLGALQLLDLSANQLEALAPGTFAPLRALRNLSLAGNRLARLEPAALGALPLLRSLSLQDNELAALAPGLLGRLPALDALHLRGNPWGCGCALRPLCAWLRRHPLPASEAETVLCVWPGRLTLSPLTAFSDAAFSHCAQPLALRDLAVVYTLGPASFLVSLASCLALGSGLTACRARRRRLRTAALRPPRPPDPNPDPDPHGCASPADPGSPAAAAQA
Sequence of Mitogen-activated protein kinase 7 (Homo sapiens) (Q13164 whole entry, looked up, the tested form may be a part): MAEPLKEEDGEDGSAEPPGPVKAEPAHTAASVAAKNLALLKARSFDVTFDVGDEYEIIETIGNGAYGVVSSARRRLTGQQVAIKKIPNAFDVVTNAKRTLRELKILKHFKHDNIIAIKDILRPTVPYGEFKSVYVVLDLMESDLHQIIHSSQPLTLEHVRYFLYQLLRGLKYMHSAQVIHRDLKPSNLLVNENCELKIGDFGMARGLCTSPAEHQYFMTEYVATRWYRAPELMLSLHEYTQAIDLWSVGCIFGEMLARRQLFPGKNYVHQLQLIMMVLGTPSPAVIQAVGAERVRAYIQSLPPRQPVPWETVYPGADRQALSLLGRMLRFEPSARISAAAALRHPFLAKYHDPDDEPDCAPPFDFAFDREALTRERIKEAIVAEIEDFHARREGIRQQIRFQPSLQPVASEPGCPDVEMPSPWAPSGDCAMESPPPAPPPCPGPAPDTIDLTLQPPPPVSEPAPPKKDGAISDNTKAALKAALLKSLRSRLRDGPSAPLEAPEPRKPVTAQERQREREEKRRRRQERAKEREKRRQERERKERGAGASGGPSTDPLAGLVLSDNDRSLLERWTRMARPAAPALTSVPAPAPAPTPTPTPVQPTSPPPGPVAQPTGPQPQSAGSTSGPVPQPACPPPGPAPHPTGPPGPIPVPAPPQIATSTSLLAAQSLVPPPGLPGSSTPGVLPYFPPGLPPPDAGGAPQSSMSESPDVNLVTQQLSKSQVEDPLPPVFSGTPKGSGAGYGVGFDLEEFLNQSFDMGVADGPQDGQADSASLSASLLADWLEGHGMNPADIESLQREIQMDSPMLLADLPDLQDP
Sequence of NAD(+) hydrolase SARM1 (Homo sapiens) (Q6SZW1 whole entry, looked up, the tested form may be a part): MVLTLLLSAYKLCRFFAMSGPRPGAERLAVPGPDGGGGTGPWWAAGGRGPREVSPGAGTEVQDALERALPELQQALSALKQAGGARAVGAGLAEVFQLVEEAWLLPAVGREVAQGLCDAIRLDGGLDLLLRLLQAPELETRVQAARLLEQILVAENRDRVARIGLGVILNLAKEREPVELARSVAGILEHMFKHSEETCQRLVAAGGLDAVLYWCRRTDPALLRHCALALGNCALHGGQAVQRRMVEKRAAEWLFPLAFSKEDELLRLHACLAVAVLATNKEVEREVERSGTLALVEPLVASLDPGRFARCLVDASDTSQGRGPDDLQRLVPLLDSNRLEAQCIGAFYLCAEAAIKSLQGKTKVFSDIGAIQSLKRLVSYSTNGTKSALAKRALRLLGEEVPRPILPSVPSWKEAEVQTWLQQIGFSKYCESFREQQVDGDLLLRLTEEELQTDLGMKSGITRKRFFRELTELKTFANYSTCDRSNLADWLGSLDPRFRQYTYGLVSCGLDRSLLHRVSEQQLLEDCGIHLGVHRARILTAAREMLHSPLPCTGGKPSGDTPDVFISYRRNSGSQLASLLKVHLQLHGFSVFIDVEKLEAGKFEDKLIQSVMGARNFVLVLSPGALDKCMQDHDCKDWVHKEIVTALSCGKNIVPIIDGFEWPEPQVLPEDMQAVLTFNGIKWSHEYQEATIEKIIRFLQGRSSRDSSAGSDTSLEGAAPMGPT

O=C1C(CCS(=O)c2ccccc2)C(=O)N(c2ccccc2)N1c1ccccc1 (configuration not stated)
inactive: nuclear beta-catenin stimulation ([1]; at 10 µM) 0.9% | insulin secretion stimulation [2] 2.6% | viability decrease [3] -21% | tube area decrease [4] 1% | GLP1 secretion stimulation [5] -0.7% | inhibition of viability [6] -1.5% | viability decrease (inhibition) [7] 15.3% | viability decrease (inhibition) [8] -15.6% | inhibition [9] -6.96% | red/green cell ratio (normalised) [10] 1.33 | fold change [11, 18] 1.01 and 1 and 0.826 | z-score [12, 22] 0.278 | remaining NAD [13] 10 nM | luciferase signal [14] 104 AU | log fold change Tl+ flux (F380Y) -0.0134 | log fold change Tl+ flux (F380Y/beta2Delta) 0.0447 | log fold change Tl+ flux [15] 0.000816 | log fold change Tl+ flux (R275C) -0.0788 | log fold change Tl+ flux (R275C/beta1) 0.0129 | log fold change Tl+ flux (R275C/beta2Delta) -0.0044
0.23: z-score [12, 23]
0.93: normalised cell number [10, 16]
11300 and 8200 and 12500: cell count [11, 21]
1.95 and 1.38 and 4.04: fold change [11, 19]
0%: nuclear beta-catenin stimulation ([1]; stimulation, at 2 µM)
1.24: normalised cell number [10, 17]
11300 and 8240 and 10300: cell count [11, 20]

CCc1cccc2c3c([nH]c12)C(CC)(CC(=O)O)OCC3 (configuration not stated)
inactive: nuclear beta-catenin stimulation ([1]; at 10 µM) 0.9% | insulin secretion stimulation [2] -0.3% | viability decrease [3] -31.2% | tube area decrease [4] -16.6% | GLP1 secretion stimulation [5] -0.9% | inhibition of viability [6] 1.5% | viability decrease (inhibition) [7] -4.5% | viability decrease (inhibition) [8] -11.6% | inhibition [9] -23.2% | red/green cell ratio (normalised) [10] 1.13 | z-score [12, 22] -0.968 | remaining NAD [13] 10 nM | luciferase signal [14] 164 AU | log fold change Tl+ flux (F380Y) 0.0338 | log fold change Tl+ flux (F380Y/beta2Delta) -0.0224 | log fold change Tl+ flux [15] 0.00932 | log fold change Tl+ flux (R275C) 0.0181 | log fold change Tl+ flux (R275C/beta2Delta) 0.0673
0.3%: nuclear beta-catenin stimulation ([1]; stimulation, at 2 µM)
active: log fold change Tl+ flux (R275C/beta1) 0.127
1.03: normalised cell number [10, 17]
0.9: normalised cell number [10, 16]
-0.359: z-score [12, 23]

Cc1ncc([N+](=O)[O-])n1CC(C)O (configuration not stated)
9820 and 10000 and 10600: cell count [11, 21]
9430 and 9630 and 9650: cell count [11, 20]
0.94: normalised cell number [10, 17]
0.828 and -0.245 and -0.0796: z-score [12, 23]
inactive: nuclear beta-catenin stimulation ([1]; at 10 µM) 3.5% | insulin secretion stimulation [2] -0.9% | viability decrease [3] -3.45% | tube area decrease [4] -13.6% | GLP1 secretion stimulation [5] 4.1% | inhibition of viability [6] -0.3% | viability decrease (inhibition) [7] 5.3% | viability decrease (inhibition) [8] -0.75% | inhibition [9] -1.51% | red/green cell ratio (normalised) [10] 0.83 | fold change [11, 18] 0.961 and 0.91 | z-score [12, 22] -0.319 and 0.295 and -0.342 | remaining NAD [13] 10 nM | luciferase signal [14] 40 AU | log fold change Tl+ flux (F380Y) -0.058 | log fold change Tl+ flux (F380Y/beta2Delta) -0.00369 | log fold change Tl+ flux [15] -0.0293 | log fold change Tl+ flux (R275C/beta1) 0.00616 | log fold change Tl+ flux (R275C/beta2Delta) -0.0048
1.6%: nuclear beta-catenin stimulation ([1]; stimulation, at 2 µM)
1.68 and 0.635 and 1.41: fold change [11, 19]
1.13: normalised cell number [10, 16]
active: log fold change Tl+ flux (R275C) -0.115
